# Screening data from PubChem BioAssay.
# IDH1 R132H inh = inhibitors of human mutant IDH1 R132H. IDH1-R132H enzyme, NADPH consumption, diaphorase/resazurin fluorescence. Potency, µM (top dose mostly 76.6 µM), inactives show at the highest dose activity change, negative = inhibition, actives largely listed as inhibitors. 0.093% of 390,000 active. AID 602179; further: potency means the concentration at half of the fitted maximal effect; on the % scale 0 is the no-effect control and ±100 the full control effect; nearly all actives have a fitted effect of over 65% in size
#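 IDH1-R132H (0.5 ug/mL) preincubated 30 min with compound, then NADPH (0.016 mM) and alpha-KG (2 mM) added; 80 min at RT, pH 7.5. Remaining NADPH coupled via diaphorase/resazurin to fluorescence (540/590 nm); concentration-response curves normalized to no-enzyme control.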
# KCNH2 3.1 block = inhibitors of human KCNH2 3.1 potassium channel isoform | U2OS KCNH2 3.1, thallium flux FluxOr; active compounds read low | activity change, % (tested at about 1.8 µM) | 0.95% of 340,000 active | AID 720553;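 active means maximum activity change below -70%; inconclusive means maximum activity change from -70% to -50%; inactive means maximum activity change above -50%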;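 further: thallium influx rate constant from kinetic fluorescence after stimulation buffer; on the % scale 0 is the no-effect control and ±100 the full control effect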
#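 Measured as rate of thallium-driven FluxOr signal in transduced U2OS cells carrying the 3.1 channel, read kinetically for 2 min upon stimulation; values are rate constants scaled to DMSO control wells.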
# ASM inhibitor = inhibitors of human secretory acid sphingomyelinase | 0.006% of 340,000 active | placental ASM, HMU-PC fluorogenic substrate, 60 min | Potency, µM (series often up to 57.5 µM), for the others: at the top dose activity change, negative = inhibition, most hits filed as inhibitors | P17405; further: potency means the concentration at half of the fitted maximal effect
#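 Fluorescence read-out (Ex 386 nm, Em 447 nm) after stopping the reaction at pH 10. Enzyme: ASM from human placenta; substrate HMU-PC0, 9 uM final; 60 min, 37 °C. Compound preincubation 10 min, ambient temperature.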
# hERG WT inh = inhibitors of human wildtype KCNH2 potassium channel; Q12809; 0.37% of 340,000 active; activity change, % at 1.84 µM; U2OS, BacMam KCNH2, thallium flux FluxOr; active compounds read low;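 active means maximum activity change below -70%; inconclusive means maximum activity change between -70% and -50%; inactive means maximum activity change above -50%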; further: on the % scale 0 is the no-effect control and ±100 the full control effect
#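 U2OS cells were transduced with wild-type KCNH2 virus (2.03 x 10^8 / mL) for 4 h at room temperature, then cultured overnight at 37 C. Thallium flux was read with FluxOr dye. Rate constants were normalized to DMSO controls.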
# Apoferritin bind = candidate novel general anesthetic via apoferritin binding; P02791; apoferritin/1-aminoanthracene competitive binding, fluorescence; Potency, µM (highest dose often 77.5 µM), inactives show at the top dose activity change, negative = displacement, usual class: inhibitors; 0.074% of 350,000 active; AID 485281; further: potency means the concentration at half of the fitted maximal effect; on the % scale 0 is the no-effect control and ±100 the full control effect; nearly all actives have a fitted effect of over 20% in size
# Target sequence (P02791 2-175 limits assumed): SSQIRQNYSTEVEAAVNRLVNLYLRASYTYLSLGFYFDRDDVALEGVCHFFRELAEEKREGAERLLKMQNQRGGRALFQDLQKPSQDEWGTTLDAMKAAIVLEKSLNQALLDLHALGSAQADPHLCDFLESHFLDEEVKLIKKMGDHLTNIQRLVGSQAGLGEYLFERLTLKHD
#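 In PBS, apoferritin at 10 uM is loaded with 1-AMA from a 50% saturated solution. After 10 min of compound exposure at ambient temperature, reduced 535 nm fluorescence indicates probe displacement.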
# * hit, by the source's call; ? = inconclusive; · = no result shown; [ ] = dose if it differs, or a comment. Most compounds without a hit are left out; they make up all but 1.2% or so of the library. Unless noted, the call rests on the fitted dose curve; in most records, active means well fitted inhibition curve with a large enough effect; inconclusive means small, poorly fitted or top-dose-only effect; inactive means no such curve, though single readings can be large or run the other way.
SMILES,IDH1 R132H inh,KCNH2 3.1 block,ASM inhibitor,hERG WT inh,Apoferritin bind
CC(=O)N(C)c1ccc(OCC(O)Cn2c3ccc(Cl)cc3c3cc(Cl)ccc32)cc1 (centres undefined),7.5%,-29.1,?,-75.5*,-1.1%
C/C=C(\C)CN1CCC(Oc2cc(C(=O)NC3CC3)ccc2OC)CC1,6.8%,·,2.6%,8.7,-4.9%
CCCCCCCN1C2=NCCCN2c2ccccc21,14.3%,-80.2*,0.3%,-13.8,-14.1%
COc1ccc(-c2oc3ccccc3c(=O)c2OC(=O)c2ccc(C)cc2)cc1,1.9%,-8.7,-4.4%,10.6,-5.7%
Cc1cc(C)cc(NC(=O)c2ccc3c(c2)nnn3C2CCCC2)c1,12.2%,·,·,·,-24.0%
S=C(NCc1ccc(Cl)cc1)NCc1ccccn1,4.6%,2.1,-2.0%,-4.7,-12.5%
COC(=O)c1cccc(Nc2c(-c3cc(Br)ccc3O)nc3nc[nH]n23)c1,-5.6%,·,·,·,-9.2%
Cc1noc(C)c1C(=O)OCC(=O)NCCc1ccc(S(N)(=O)=O)cc1,0.0%,-83.7*,2.8%,-9.6,·
CCc1ccc(N2CCN(CCNC(=O)Nc3ccc(OC)cc3)CC2)cc1,-2.0%,-94.3*,2.2%,-25.9,-2.1%
COc1ccc2oc(=O)c(C(=O)N3CCN(c4ccc(C)cc4)CC3)cc2c1,2.9%,·,·,·,-14.4%
Cc1ccc(CNC(=O)[C@]2(C(F)(F)F)C[C@H](CCc3ccccc3)CCCO2)o1,·,·,·,·,-18.1%
CC[C@H](C)[C@H](NC(=O)[C@H](CC(=O)O)NC(=O)[C@H](CC(C)C)NC(=O)[C@H](NC(C)=O)C(c1ccccc1)c1ccccc1)C(=O)N[C@H](C(=O)N[C@@H](Cc1c[nH]c2ccccc12)C(=O)O)[C@@H](C)CC,·,·,·,·,6.6%
Cc1cc(/C=C2\NC(=S)N(C)C2=O)ccc1N1CCCC1,0.8%,·,0.4%,-80.2*,-9.5%
COc1ccc(C(=S)Nc2ccc(C)cc2)cc1,1.7%,-0.7,-1.6%,4.3,-14.7%
Cn1c2ccccc2c2c(C(=O)N3CCN(c4cccc(Cl)c4)CC3)cn(C3CCCCC3)c(=O)c21,-7.7%,·,·,·,99.1%
Oc1cccc(C(=S)N2CCCCC2)c1,3.8%,-145.8*,3.1%,-4.5,?
CC(=O)c1ccc(OC(=O)c2cccs2)cc1,-4.1%,-5.2,-2.2%,-25.1,-10.2%
COc1ccc(CC2(CO)CCN(C/C=C/c3ccccc3OC)CC2)cc1,0.1%,-109.4*,-2.9%,-90.0*,-3.5%
Cc1cc(C)cc(OCC(=O)NNC(=S)NC(=O)C2CC2)c1,-24.7%,-70.2*,3.4%,-6.6,-14.6%
Cc1ccc(C)c(CN2CCC(CNC(=O)Nc3cccc(Cl)c3C)CC2)c1,0.0%,-23.5,-0.8%,7.4,1.4%
Cn1c(=O)[nH]c(=O)c2c1nc(SCCN1CCCCC1)n2Cc1ccccc1,2.0%,-73.6*,2.8%,-40.1,-3.3%
O=C(Nc1ccc([N+](=O)[O-])cn1)c1cc(-c2cccc(Br)c2)nc2ccccc12,4.9%,-80.7*,·,-7.2,-1.1%
CC12CCC(C(=O)N(c3nccs3)C1=O)C2(C)C (centres undefined),1.8%,6.4,1.4%,-4.3,·
Cc1ccccc1NC(=O)c1cc([N+](=O)[O-])ccc1NCCN1C(=O)CCC1=O,-1.0%,-159.0*,-9.0%,4.5,-13.2%
CC(=O)N1CCc2cc(Br)cc(S(=O)(=O)N3CCN(c4cccc(C(F)(F)F)c4)CC3)c21,0.0%,·,·,·,-18.4%
COc1ncnc2c1ncn2CCCNCC(c1ccccc1)c1ccccc1,11.3%,15.4,·,-5.0,·
COc1ccc(C[C@H]2CN3C(=NC[C@@H]3Cc3ccccc3)N2CCNC(=O)CCC2CCCCC2)cc1,-8.0%,?,-7.0%,-144.5*,-18.2%
Cc1ccc(C)c(NC(=O)CSc2nncn3c2cc2sccc23)c1,-3.3%,·,·,·,-10.2%
CCCn1c(N2CCN(Cc3ccc(Cl)cc3)CC2)nc2ccccc21,8.7%,-79.0*,-0.2%,-20.8,-13.1%
CC(=O)Nc1ccc(OC(=O)c2cccs2)cc1,7.5%,-92.6*,2.5%,-6.7,-7.7%
